According to PubChem BioAssay (NCATS):
Values without a mark were called inactive. Records with an inconclusive call do not appear. Calls of active or inactive are those of the source. Unless noted, calls come from the whole dose curve; as a rule, active = well fitted curve in either direction with a large enough effect (not every such curve was filed as active); inconclusive = small, poorly fitted or top-dose-only effect, or another doubt; inactive = flat fitted curve, though single readings scatter.

Experiments:
[1] = target: Lysosomal acid glucosylceramidase (Homo sapiens) (UniProt P04062); experiment: Glucocerebrosidase-p2 (AID 348; in the data active = potency below about 10 µM; note: potency is the fitted concentration of half-maximal effect); conditions: purified GBA, blue fluorogenic substrate, 40 min
How it was run: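 Compounds titrated from 0.6 nM upwards against 0.2 nM enzyme in pH 5.9 citric acid/KH2PO4, taurocholate, tween-20; blue fluorogenic substrate 80 uM, 40 min room temperature, stopped and read Ex 365/Em 440 for AC50.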

[2] = AP1 Signaling Pathway (AID 357); conditions: ME-180 AP-1-bla reporter, EGF-induced, beta-lactamase ratio, 5 h; at 7.69 µM (top of the series) unless noted;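 note: ME-180 reporter cells stimulated with EGF at its EC50 level; % is set by controls: 0 for no effect and ±100 for the full control effect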
How it was run: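 A ratiometric CCF4 readout (405 nm excitation; 460 and 530 nm emission) quantified AP-1-driven beta-lactamase in ME-180 cells after 5 h with compound and EC50 EGF; AC50 values were derived for activators and inhibitors.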

[3] = target: Cytochrome P450 1A2 (Homo sapiens) (UniProt P05177); experiment: p450-cyp1a2 (AID 410; calls by dose curve; note: potency is the fitted concentration of half-maximal effect;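 for activity change, negative = inhibition: -100% = full effect of reference inhibitor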); conditions: recombinant CYP1A2, luciferin-ME demethylation, luminescence; series mostly up to 11.4 µM
How it was run: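 20nM CYP1A2 with 100uM Luciferin-ME (at Km) in 100mM KPO4; compound preincubated 10 min, NADPH regeneration added, 60 min at room temperature. Luciferin quantified by luminescence after detection reagent; normalized to 57 uM furafylline.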

[4] = NFAT Signaling Pathway (AID 444); conditions: Jurkat NFAT-bla M1, carbachol, beta-lactamase ratio, 5 h; at 7.69 µM (top of the series) unless noted;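 note: carbachol stimulus at about its EC50 of 1 µM final; % is set by controls: 0 for no effect and ±100 for the full control effect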
How it was run: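 Jurkat cells carrying an NFAT-driven β-lactamase reporter and co-transfected muscarinic M1 receptor were treated with compound plus carbachol (1 uM final, an EC50 level) for 5 h at 37 °C. CCF4 loading followed for 1 h at RT; 460/530 nm ratio gave %activity.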

[5] = Stat Signaling Pathway (AID 446); conditions: ME-180 SIE beta-lactamase reporter, IL-6 stimulated, 5 h; at 7.69 µM (top of the series) unless noted;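 note: ME-180 cervical cancer cells given 40 pM IL-6 alongside compound; SIE-controlled beta-lactamase reporter measured as 460/530 nm FRET emission ratio; % is set by controls: 0 for no effect and ±100 for the full control effect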
How it was run: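 ME-180 cells carrying a SIE-driven beta-lactamase reporter are stimulated with 40 pM IL-6 for 5 h at 37C in the presence of compound. The 460/530 nm FRET substrate ratio is read after 2.5 h at RT. Data are normalised to 300 pM IL-6 and to 125 nM JAK inhibitor controls.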

[6] = target: Glucocorticoid receptor (Homo sapiens) (UniProt P04150); experiment: GR-GFP Redistribution (AID 450;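 active = compounds whose dose series gives a full or clear partial fitted curve of increased nuclear translocation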; note: potency is the fitted concentration of half-maximal effect); conditions: U2OS GR-GFP nuclear translocation, laser cytometry, 2 h
[7] = target: Glucocorticoid receptor (Homo sapiens) (UniProt P04150); experiment: GR-EFC Redistribution (AID 451; calls by dose curve; note: potency is the fitted concentration of half-maximal effect); conditions: CHO-K1 GR-EFC translocation, beta-gal luminescence, 2 h
How it was run: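 CHO-K1 cells stably expressing nuclear-localized β-gal enzyme acceptor and GR fused C-terminally to the enzyme donor fragment; ligand-driven nuclear translocation restores β-gal by complementation. Compounds titrated up to 46 uM final, 2 h at 37 °C; luminescence read.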

[8] = target: Mitogen-activated protein kinase 10 (Mus musculus) (UniProt Q61831); experiment: JNK3 AlphaScreen Assay (AID 530); conditions: JNK3 lysate, c-Jun phosphorylation; series mostly up to 11.4 µM;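 note: kinase came from lysate of stimulated human HepG2 cells; signal reports phosphorylation of biotinylated GST-cJun 1-79 at Ser73 with 10 µM ATP; % is set by controls: 0 for no effect and ±100 for the full control effect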
How it was run: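 Inhibitors reduce antibody binding to phosphorylated biotin-cJun, lowering AlphaScreen luminescence. Lysates from HepG2 cells pre-activated by IL-1beta plus TNF-alpha supplied JNK3; compounds were titrated.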

[9] = target: 3',5'-cyclic-AMP phosphodiesterase 4B (Homo sapiens) (UniProt Q07343); experiment: qHTS Assay for Inhibitors of PDE-IV (AID 607; active = well fitted activation curve with a large enough effect in the main read-out, with a control signal flat, not every such curve was filed as active; note: % of control where 0% means no effect); conditions: HEK293 ACTOne CNG channel cells, membrane potential fluorescence; series mostly up to 22.9 µM
How it was run: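 HEK293 ACTOne cells with CNG channel (1000/well), endogenous PDE4; membrane potential dye, compounds up to 22.9 uM final. Fluorescence Ex 535/Em 590; RO 20-1724 (100 uM final) as reference.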

Chain of Cytochrome P450 1A2 (Homo sapiens) (P05177 whole entry, looked up): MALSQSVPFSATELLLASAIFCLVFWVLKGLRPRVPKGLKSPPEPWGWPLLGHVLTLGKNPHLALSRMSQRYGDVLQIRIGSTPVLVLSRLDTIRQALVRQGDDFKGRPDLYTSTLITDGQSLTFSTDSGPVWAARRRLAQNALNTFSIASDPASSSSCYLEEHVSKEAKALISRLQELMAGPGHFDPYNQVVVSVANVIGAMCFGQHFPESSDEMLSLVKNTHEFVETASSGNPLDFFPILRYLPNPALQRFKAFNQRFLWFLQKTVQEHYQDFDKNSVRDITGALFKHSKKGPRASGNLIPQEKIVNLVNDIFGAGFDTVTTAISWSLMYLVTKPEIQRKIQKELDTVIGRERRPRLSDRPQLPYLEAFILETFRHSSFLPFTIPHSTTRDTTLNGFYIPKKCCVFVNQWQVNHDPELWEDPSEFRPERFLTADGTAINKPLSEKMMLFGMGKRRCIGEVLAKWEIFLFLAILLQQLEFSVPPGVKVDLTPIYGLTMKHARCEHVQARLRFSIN
Chain of Glucocorticoid receptor (Homo sapiens) (P04150 whole entry, looked up, the tested form may be a part): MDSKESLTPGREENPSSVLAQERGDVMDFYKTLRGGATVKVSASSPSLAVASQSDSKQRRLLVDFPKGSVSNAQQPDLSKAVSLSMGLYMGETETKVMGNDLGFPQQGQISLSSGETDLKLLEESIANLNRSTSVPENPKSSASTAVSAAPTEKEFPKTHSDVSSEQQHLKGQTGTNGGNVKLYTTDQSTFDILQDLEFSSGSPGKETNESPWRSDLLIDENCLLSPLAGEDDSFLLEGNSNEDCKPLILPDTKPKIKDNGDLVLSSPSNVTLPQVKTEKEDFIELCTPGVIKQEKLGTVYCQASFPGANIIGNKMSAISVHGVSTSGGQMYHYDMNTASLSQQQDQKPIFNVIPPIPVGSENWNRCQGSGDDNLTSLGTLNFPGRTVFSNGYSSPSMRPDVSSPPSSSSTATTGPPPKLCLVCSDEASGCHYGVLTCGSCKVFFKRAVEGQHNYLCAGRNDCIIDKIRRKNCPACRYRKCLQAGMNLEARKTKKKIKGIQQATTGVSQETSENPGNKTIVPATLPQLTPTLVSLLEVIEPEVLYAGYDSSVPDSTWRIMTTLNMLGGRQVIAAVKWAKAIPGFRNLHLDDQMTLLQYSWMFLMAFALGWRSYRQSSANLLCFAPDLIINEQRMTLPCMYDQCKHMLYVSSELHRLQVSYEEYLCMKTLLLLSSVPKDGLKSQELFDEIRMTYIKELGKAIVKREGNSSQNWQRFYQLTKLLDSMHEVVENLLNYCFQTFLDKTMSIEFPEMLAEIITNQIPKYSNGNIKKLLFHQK
Chain of 3',5'-cyclic-AMP phosphodiesterase 4B (Homo sapiens) (Q07343 whole entry, looked up): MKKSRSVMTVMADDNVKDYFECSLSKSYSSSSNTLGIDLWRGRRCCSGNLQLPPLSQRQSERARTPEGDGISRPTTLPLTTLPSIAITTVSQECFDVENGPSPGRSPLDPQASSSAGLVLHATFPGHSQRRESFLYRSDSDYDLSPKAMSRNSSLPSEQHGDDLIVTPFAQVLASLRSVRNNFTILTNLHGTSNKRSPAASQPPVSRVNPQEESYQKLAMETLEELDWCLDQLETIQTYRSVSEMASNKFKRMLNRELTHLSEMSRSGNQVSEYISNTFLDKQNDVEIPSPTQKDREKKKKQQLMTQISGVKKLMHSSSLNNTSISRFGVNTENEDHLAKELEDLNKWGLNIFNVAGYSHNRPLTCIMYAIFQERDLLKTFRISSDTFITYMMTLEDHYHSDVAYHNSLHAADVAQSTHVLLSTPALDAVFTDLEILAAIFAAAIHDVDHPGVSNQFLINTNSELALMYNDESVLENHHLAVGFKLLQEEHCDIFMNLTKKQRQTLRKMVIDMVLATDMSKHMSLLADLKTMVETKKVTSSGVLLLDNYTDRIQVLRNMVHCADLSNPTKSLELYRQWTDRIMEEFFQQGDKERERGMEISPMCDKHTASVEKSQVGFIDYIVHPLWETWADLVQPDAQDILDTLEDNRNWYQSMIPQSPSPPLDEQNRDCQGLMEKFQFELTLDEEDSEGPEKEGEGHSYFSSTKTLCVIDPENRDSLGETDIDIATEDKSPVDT
Chain of Lysosomal acid glucosylceramidase (Homo sapiens) (P04062 whole entry, looked up): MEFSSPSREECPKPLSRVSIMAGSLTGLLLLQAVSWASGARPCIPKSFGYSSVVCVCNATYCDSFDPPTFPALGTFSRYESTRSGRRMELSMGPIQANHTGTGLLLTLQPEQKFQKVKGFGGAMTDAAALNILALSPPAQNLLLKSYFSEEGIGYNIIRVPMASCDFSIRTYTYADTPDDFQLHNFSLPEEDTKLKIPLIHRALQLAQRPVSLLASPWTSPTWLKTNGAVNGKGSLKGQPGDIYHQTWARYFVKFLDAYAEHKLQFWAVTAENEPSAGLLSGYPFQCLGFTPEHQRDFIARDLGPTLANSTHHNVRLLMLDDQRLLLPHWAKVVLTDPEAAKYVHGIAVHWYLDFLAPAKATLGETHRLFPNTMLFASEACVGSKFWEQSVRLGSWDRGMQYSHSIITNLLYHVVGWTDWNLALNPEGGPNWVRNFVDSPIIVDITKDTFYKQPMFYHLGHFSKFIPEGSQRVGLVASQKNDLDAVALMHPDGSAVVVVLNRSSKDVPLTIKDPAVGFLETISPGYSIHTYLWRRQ

Compound	Potency [1]	activity change, negative = inhibition [2]	Potency [3]	activity change, negative = inhibition [4]	activity, negative = inhibition [5]	Potency [6]	Potency [7]	Potency [8]	Potency [9]	activity change, negative = inhibition [3]
Cc1ccc(S(=O)(=O)NCc2cccc([N+](=O)[O-])c2)cc1	> 11.4 µM	-2.52%	3.98 µM (active)	6.53%	2.25%	> 46 µM	> 9.22 µM	inactive	inactive	–
Oc1cc(O)c2c(c1)O[C@@H](c1ccc(O)c(O)c1)[C@H](O[C@@]1(c3cc(O)c(O)c(O)c3)Oc3cc(O)cc(O)c3[C@H](O)[C@@H]1O)C2	> 11.4 µM	9.41%	inactive	13.8%	-22.3%	> 46 µM	> 9.22 µM	inactive	inactive	–
O=C(O)CCCSc1ccccc1	> 11.4 µM	-2.81%	inactive	-1.05%	4.11%	> 46 µM	> 9.22 µM	inactive	inactive	–
Fc1cccc(F)c1C(Nc1nncs1)Nc1nncs1	> 11.4 µM	1.35%	–	15.7%	6.21%	> 46 µM	> 9.22 µM	inactive	inactive	12.3% [at 2.29 µM]
O=C(O)[C@@H](O)c1ccc(F)cc1	> 11.4 µM	26.9%	inactive	11%	8.22%	> 46 µM	> 9.22 µM	inactive	inactive	–
CCSC[C@@H](N)C(=O)O	> 11.4 µM	5.2%	–	-9.5%	0.221%	> 46 µM	> 9.22 µM	inactive	inactive	-1.6% [at 2.29 µM]
O=c1[nH]c(=S)[nH]c2c1CN(CCCN1CCOCC1)CN2	> 11.4 µM	3.35%	–	4.33%	4.09%	> 46 µM	> 9.22 µM	inactive	inactive	-13.5% [at 2.29 µM]
C[C@H]1[C@H](C)OC(=O)C[C@H](O)C[C@H](O)C[C@H](O)CC[C@H](O)[C@H](O)CC(=O)C[C@H](O)[C@H](C(=O)O)[C@H](O)C[C@H](O[C@@H]2O[C@@H](C)[C@H](O)[C@@H](N)[C@@H]2O)C=CC=CC=CC=CCCC=CC=C[C@@](C)(O)[C@H]1O	> 11.4 µM	4.16%	inactive	2.48%	-6.26%	> 46 µM	> 9.22 µM	inactive	inactive	–
O=C(O)CSc1nnc2c3ccccc3c3ccccc3c2n1	> 11.4 µM	-9.84%	0.0794 µM (active)	22.2%	10.3%	> 46 µM	> 9.22 µM	inactive	inactive	–
N#C/C(=C\N1CCNC1=S)C(=O)c1ccc2ccccc2c1	> 11.4 µM	-19.2%	1.58 µM (active)	5.58%	-8.82%	> 46 µM	> 9.22 µM	inactive	inactive	–
O=S(=O)(C[C@H](O)C(Cl)(Cl)Cl)NNc1ccccc1	> 11.4 µM	-0.0496%	–	2.68%	5.12%	> 46 µM	> 9.22 µM	inactive	inactive	0.8% [at 2.29 µM]
CN1CCN(CCCN)CC1	> 11.4 µM	0.666%	inactive	18.2%	6.19%	> 46 µM	> 9.22 µM	inactive	inactive	–
C#CCOCCCC(=O)O	> 11.4 µM	-3.26%	inactive	0.738%	4.1%	> 46 µM	> 9.22 µM	inactive	inactive	–
O=C(O)c1cc(-c2ccc3cc4c(cc3c2)OCO4)nc2ccccc12	> 11.4 µM	-11%	3.16 µM (active)	-22.2%	-8.03%	> 46 µM	> 9.22 µM	inactive	inactive	–
C[C@H](CN(C)C)C(=O)c1ccccc1C(=O)O	> 11.4 µM	-1.25%	inactive	-1.83%	14.8%	> 46 µM	> 9.22 µM	inactive	inactive	–
O=C(O)c1ccccc1/C=N\N=C1c2ccccc2-c2ccccc21	> 11.4 µM	20.6%	0.316 µM (active)	7.67%	-13.9%	> 46 µM	> 9.22 µM	inactive	inactive	–

Compound	Potency [1]	activity change, negative = inhibition [2]	Potency [3]	activity change, negative = inhibition [4]	activity, negative = inhibition [5]	Potency [6]	Potency [7]	Potency [8]	Potency [9]	activity change, negative = inhibition [3]
O=C(O)COc1c(Cl)cc(Cl)c2cccnc12	> 11.4 µM	6.1%	–	1.63%	-0.716%	> 46 µM	> 9.22 µM	inactive	inactive	-1.3% [at 2.29 µM]
c1cncc(CNc2ncn[nH]2)c1	> 11.4 µM	12.7%	inactive	15.3%	-1.59%	> 46 µM	> 9.22 µM	inactive	inactive	–
O=C(O)c1cc(-c2ccc(-c3ccc(-c4cc(C(=O)O)c5cc(Cl)ccc5n4)cc3)cc2)nc2ccc(Cl)cc12	> 11.4 µM	-6.84%	–	-22%	-13.1%	> 46 µM	> 9.22 µM	inactive	inactive	-18.2% [at 2.29 µM]
N[C@H](C(=O)O)[C@H](N)C(=O)O	> 11.4 µM	9.49%	inactive	-1.65%	4.68%	> 46 µM	> 9.22 µM	inactive	inactive	–
O=C(O)CNC(=O)c1ccccc1O	> 11.4 µM	6.2%	5.01 µM (active)	10.4%	6.14%	> 46 µM	> 9.22 µM	inactive	inactive	–
CC(C)(C)OC(=O)[C@H]([C@@H]1N[C@@H](C(=O)O)C(C)(C)S1)N1C(=O)c2ccccc2C1=O	> 11.4 µM	-0.34%	–	-5.29%	3.62%	> 46 µM	> 9.22 µM	inactive	inactive	-1.4% [at 2.29 µM]
Nc1nc2c(c(=O)[nH]1)CN(c1ccc(S(N)(=O)=O)cc1)CN2	> 11.4 µM	-2.56%	–	12%	1.71%	> 46 µM	> 9.22 µM	inactive	inactive	8.8% [at 2.29 µM]
O[C@H](COc1ccccc1)CN1CCCCC1	> 11.4 µM	-1.24%	inactive	2.42%	10.3%	> 46 µM	> 9.22 µM	inactive	inactive	–
Nc1[nH]c(=O)nc2c1ncn2[C@H]1O[C@@H](CO)[C@@H](O)[C@@H]1O	> 11.4 µM	-9.66%	inactive	15.7%	17.5%	> 46 µM	> 9.22 µM	inactive	inactive	–
O=C(O)CCC(O)=C1S(=O)(=O)OCCOS1(=O)=O	> 11.4 µM	-1.99%	inactive	2.36%	2.62%	> 46 µM	> 9.22 µM	inactive	inactive	–
NCOC(=O)Cc1ccc(Br)cc1	> 11.4 µM	2.56%	0.2 µM (active)	11%	5.96%	> 46 µM	> 9.22 µM	inactive	inactive	–
O=C(O)c1cccc(C(=O)O)c1S(=O)Cc1ccccc1 (centres undefined)	> 11.4 µM	5.26%	inactive	7.39%	6.2%	> 46 µM	> 9.22 µM	inactive	inactive	–
N#CCCn1c(=O)c(-c2ccccc2)nc2cnc(Oc3cccc(Cl)c3)nc21	> 11.4 µM	-25.4%	2.51 µM (active)	-23.9%	-4.6%	> 9.22 µM	> 46 µM	inactive	inactive	–
OC[C@@H](O)CNc1ncnc2ccccc12	> 11.4 µM	-1.31%	inactive	9.96%	2.66%	> 46 µM	> 9.22 µM	inactive	inactive	–
c1cc2c(cc1C(N1CCNCC1)N1CCNCC1)OCO2	> 11.4 µM	1.84%	–	8.42%	-2.48%	> 46 µM	> 9.22 µM	inactive	inactive	-3% [at 2.29 µM]
